High-throughput results deposited in PubChem by National Center for Advancing Translational Sciences (NCATS).
The entries come from a sample that favours hits as a whole.
TbPYK inhibitor = inhibitors of Trypanosoma brucei pyruvate kinase | TbPYK enzyme, Kinase-Glo Plus ATP luminescence, 45 min | Potency, µM (series often up to 76.8 µM), inactives show at the highest dose activity, negative = inhibition, usual class: inhibitors | 0.12% of 410,000 active | AID 624173; note: potency is the fitted concentration of half-maximal effect; % is set by controls: 0 for no effect and ±100 for the full control effect; nearly all actives have a fitted effect of over 50% in size
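Quantitative HTS: titrated library compounds versus trypanosomal pyruvate kinase in TEA buffer (pH 7.2) containing KCl, MgCl2, BSA and Tween-20. Reactions were initiated with ADP, 130 uM final. Kinase-Glo Plus luminescence was read after 45 min at RT.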
LmPK inhibitor = inhibitors of Leishmania mexicana pyruvate kinase. purified LmPK, Kinase-Glo ATP luminescence, 1 h. Potency, µM (series often up to 57.5 µM), for inactives: at the highest dose activity change, negative = inhibition, usual class: inhibitors. 0.37% of 290,000 active. AID 1721; note: potency is the fitted concentration of half-maximal effect; % is set by controls: 0 for no effect and ±100 for the full control effect
Target sequence (Q27686 whole entry, looked up): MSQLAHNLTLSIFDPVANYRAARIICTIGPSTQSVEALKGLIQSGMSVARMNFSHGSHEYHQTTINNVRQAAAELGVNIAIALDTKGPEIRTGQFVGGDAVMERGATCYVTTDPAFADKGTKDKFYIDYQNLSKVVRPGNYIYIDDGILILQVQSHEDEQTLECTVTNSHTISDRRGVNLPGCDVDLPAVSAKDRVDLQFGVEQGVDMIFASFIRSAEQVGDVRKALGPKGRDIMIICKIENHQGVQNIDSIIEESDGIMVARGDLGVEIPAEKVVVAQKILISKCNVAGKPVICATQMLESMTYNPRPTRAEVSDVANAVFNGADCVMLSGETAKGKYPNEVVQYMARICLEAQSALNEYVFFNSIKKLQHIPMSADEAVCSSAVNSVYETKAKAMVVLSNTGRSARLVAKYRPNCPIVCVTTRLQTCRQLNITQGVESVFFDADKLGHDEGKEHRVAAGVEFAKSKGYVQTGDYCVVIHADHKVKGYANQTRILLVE
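In 50 mM imidazole pH 7.2 with 7 mM MgCl2, LmPK (0.1 nM) turned over PEP (0.5 mM) and ADP (0.1 mM) for 1 h at room temperature. Luciferase read-out of ATP.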
CHX counter = counter-screen for Shiga toxin inhibitors: cycloheximide protein synthesis inhibition | cell reporter, cycloheximide protein synthesis inhibition counterscreen | max response, % | 12% of 300,000 active | AID 2314; in the data active = max response mostly above about 13%, no sharp cut-off; inactive = mostly below about 14%; note: read at 38.3 µM for the half of the compounds with a filed dose; 0% is about no effect
Giardia FBPA inh = blocks Giardia fructose-bisphosphate aldolase activity; A8B2U2; AID 2451; Potency, µM (top dose mostly 59.6 µM), inactives show at the highest dose activity, negative = inhibition, usual class: inhibitors; 0.71% of 290,000 active; purified Giardia FBPA; note: potency is the fitted concentration of half-maximal effect; % is set by controls: 0 for no effect and ±100 for the full control effect; nearly all actives have a fitted effect of over 55% in size
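40 nM FBPA preincubated 10 min at RT with compound (up to 57.5 uM final), then substrate plus GAPDH/TPI/NAD/arsenate coupling and diaphorase/resazurin added. Fluorescence read after 20 min at RT, 525/598 nm.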
Shiga inhibitor = blocks Shiga toxin action in Vero cells; Vero cells, Shiga toxin protein synthesis inhibition reporter; inhibition, % at 38.7 µM; 9.2% of 290,000 active; AID 2315; in the data active = inhibition mostly above about 28%, no sharp cut-off; inactive = mostly below about 43%; note: 0% is about no effect
Sm TGR block = inhibitors of Schistosoma mansoni thioredoxin glutathione reductase. Potency, µM (doses to about 114 µM), for the others: top-dose activity change, negative = inhibition, usual class: inhibitors. Q962Y6. purified TGR, DTNB reduction, TNB absorbance 405 nm. 3% of 360,000 active; note: potency is the fitted concentration of half-maximal effect; % is set by controls: 0 for no effect and ±100 for the full control effect; nearly all actives have a fitted effect of over 60% in size
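Kinetic colorimetric format: TGR-catalysed, NADPH-driven DTNB reduction monitored via TNB absorbance. Enzyme dispensed at 20 nM; compound exposure 15 min at room temperature before reaction start.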
An asterisk follows results filed as active; u = inconclusive; x = not tested or not shown; [ ] = dose if it differs, or a comment. Unless noted, calls come from the whole dose curve; as a rule, active = well fitted curve in the direction sought with a large enough effect; inconclusive = small, poorly fitted or top-dose-only effect, or another doubt; inactive = no such curve, though single readings can be large; an effect the other way counts as inactive or inconclusive.

SMILES	TbPYK inhibitor	LmPK inhibitor	CHX counter	Giardia FBPA inh	Shiga inhibitor	Sm TGR block
COCCN(C(=O)c1cc(S(=O)(=O)N2CCCCC2)ccc1Cl)c1c(N)n(CC(C)C)c(=O)[nH]c1=O	0%	x	x	x	x	-8%
O=C(C1=C[C@H](c2ccccc2)C[C@H](OCc2ccc(CO)cc2)O1)N1CCN(Cc2ccccc2)CC1	1%	6%	-1	-19%	-4	28µM*
C/C(N)=C(/C#N)C(=O)CSc1n[nH]c(-c2ccccc2Br)n1	5%	0%	46*	-7%	66*	-1%
CC1CCCCN1CCCNC(=O)c1ccc2c(c1)sc1nc(-c3ccc(F)cc3)cn12 (configuration not stated)	1%	x	x	x	x	-3%
C/C=C1\NC(=O)[C@H]2CSSCC/C=C\[C@H](CC(=O)N[C@H](C(C)C)C(=O)N2)OC(=O)C(C(C)C)NC1=O (some centres not stated)	2%	x	x	x	x	x
COCCCN=C1NN=C(c2cc(C)n(-c3ccccc3F)c2C)CS1	-18%	-4%	19	-6%	50	-15%
COCC(C)NS(=O)(=O)c1ccc(NC(=O)c2ccccn2)cc1 (configuration not stated)	3%	1%	11*	0%	31*	12%
O=c1c2ccccc2nc2ccc(NCc3cccs3)nn12	-5%	-1%	54*	0%	59*	-1%
Cc1c(C(=O)Nc2ccc(F)cc2)sc2ncn(CC(=O)N3CCCCC3)c(=O)c12	0%	0%	11	7%	16	-15%
Cc1ccc2nc3n(c(=O)c2c1)-c1ncccc1C(=O)NC3Cc1ccccc1 (configuration not stated)	-6%	x	x	x	x	x
CCOc1ccc(-c2nnn(CC(=O)NCc3ccc(OC)cc3)n2)cc1OCC	-9%	2%	-7	15%	-15	-11%
Cc1cc(C(=O)CSc2nnnn2C)c(C)n1C1CC1	-7%	1%	56*	-15%	151*	-10%
COc1ccc2nc(NCc3cccnc3)sc2c1	1%	-9%	22*	-6%	49*	u
CC(C)c1ccc(-n2c(O)c(/C=N/NC(=O)c3ccncc3)c(=O)[nH]c2=O)cc1	-4%	-1%	-3	-19%	-4	u
O=C(COc1ccc(Cl)cc1)N(Cc1ccccc1)c1ccccn1	5%	2%	15	-5%	6	3%
C=CCOc1ccc(/C(CC)=N/O)c(OC)c1	-7%	-10%	13*	3%	27	-1%
CN(C)c1ccc(NC(=O)/C=C/c2c(Cl)cccc2Cl)cc1	-10%	0%	41*	-1%	59*	1%
Cc1ccc(-c2nc3ncccc3o2)cc1NC(=O)c1ccc(-c2ccc(Cl)cc2)o1	1%	x	x	x	x	-11%
Cc1ccc(CN(C)C(=O)COC(=O)CSc2cc(C)c3ccccc3n2)cc1	1%	x	x	x	x	-3%
C[C@H]1CCCCO[C@H](CN(C)Cc2ccccc2)[C@@H](C)CN([C@@H](C)CO)C(=O)c2cc(NC(=O)CCC(F)(F)F)ccc2O1	3%	x	x	x	x	x
CC[n+]1c(/C=C2/C=C(C)CC(C)(C)C2)sc2ccc(OC)cc21	-36%	-5%	17	u	43	18µM*
CCOc1ccc(OCCCC(=O)N2CCN(S(=O)(=O)c3ccc(Cl)cc3)CC2)cc1	u	x	x	x	x	-12%
COc1ccc(C(=O)n2nnc3ccccc32)cc1OC	-4%	-1%	-6	-14%	-14	6.3µM*
N#Cc1ccsc1NC(=O)C1CCCN1S(=O)(=O)c1cccs1 (configuration not stated)	3%	x	x	x	x	1%
Cc1ccc(S(=O)(=O)Nc2ccc(-c3ccc(N4CCCCCC4)nn3)cc2)cc1C	0%	x	x	x	x	-5%
SMILES	TbPYK inhibitor	LmPK inhibitor	CHX counter	Giardia FBPA inh	Shiga inhibitor	Sm TGR block
COc1ccc(NC(=O)CN(C)C(=O)C2=NN(c3ccccc3)C(=O)CC2)cc1	1%	x	x	x	x	-21%
O=C(Oc1cccc2cccnc12)c1cccc([N+](=O)[O-])c1	4%	-2%	-5	-23%	-18	0%
CCC1(C)NC(=O)N(CC(=O)Nc2cc(C)on2)C1=O (configuration not stated)	4%	x	x	x	x	x
Cc1cc(N2CCOCC2)n2nc(C)c(-c3ccc(Cl)cc3)c2n1	2%	3%	1	3%	-5	0%
COc1ccc2nc(Nc3sc4c(c3C(N)=O)CCCC4)sc2c1	2.8µM*	-27%	42*	-25%	59*	13µM*
O=C(NCCc1ccc(Cl)cc1)C1COc2ccccc2O1 (configuration not stated)	14%	0%	13*	6%	-3	-29%
CCOC(=O)c1ccc(N2C(=O)C3C(C2=O)C(C(=O)c2ccc(Cl)cc2)N2CCCC32)cc1 (configuration not stated)	-8%	8%	2	1%	3	16µM*
CCCCc1cc2c(=O)c(C(=O)OC)c[nH]c2cc1OCc1ccccc1	6%	x	x	x	x	x
Cc1ccc(-n2c(C)cc(C(=O)COC(=O)c3ccc[nH]c3=O)c2C)cc1C	-2%	1%	27*	11%	67*	0%
O=C(CSc1nccc(=O)[nH]1)Nc1ccc2c(c1)OCCO2	-1%	7%	42*	5%	155*	7%
COc1cc(-c2nc3sccn3c2Nc2c(C)cccc2C)ccc1O	-34%	x	x	x	x	1.1µM*
Cc1ccc(/C=C/C(=O)Nc2nn[nH]n2)o1	u	3%	-3	u	-8	20µM*
COc1cccc(-c2nnc(-c3ccccc3[N+](=O)[O-])o2)c1	2%	0%	41*	-3%	93*	10%
COc1ccc(CCNC(=O)C/C(C)=N/NC(=O)c2ccc(N)cc2)cc1OC	-2%	-1%	12*	2%	27	5%
Nc1nonc1C(=O)NCCNCc1ccc(Cl)c(Cl)c1	-2%	x	x	x	x	9%
O=C(OCc1nnc(-c2ccc(Cl)cc2)o1)C12CC3CC(CC(O)(C3)C1)C2	5%	2%	39*	1%	118*	0%
O=C(CNC(=O)c1cccs1)OCC(=O)c1ccc(Cl)cc1	-6%	12%	1	2%	11	14%
Cc1cccc(N(CC(=O)Nc2ccc(Br)cc2)S(C)(=O)=O)c1C	2%	x	x	x	x	10%
CC(=O)c1ccc(S(=O)(=O)Nc2c(C)nn(C)c2C)cc1	-6%	x	x	x	x	u
Cc1cc(C)cc(-n2c3ccc(NC(=S)NC4CCCCC4)cc3c(=O)n2C)c1	8%	x	x	x	x	x
COc1ccc(Oc2ncc3ncc(=O)n(C[C@H]4CCCO4)c3n2)cc1	4%	x	x	-27%	x	x
COC(=O)c1cn[nH]c1NC(=S)Nc1ccccc1C	-15%	-2%	45*	-6%	92*	45µM*
O=C(Nc1cccnc1)c1ccc(Br)s1	-3%	-5%	31*	-8%	105*	4%
O=C1C(=Cc2ccc(F)cc2)Cc2ccccc21	-9%	x	x	x	x	x
Cc1cc2c(OCC(CNC(C)(C)C)OC(=O)c3ccccc3)cccc2[nH]1 (configuration not stated)	-4%	x	x	x	x	x
